Laboratory results from PubChem BioAssay (NCI).
Several values for one entry are separate records, joined by “and”; a condition that tells them apart may be missing. Equal values may be shown once. The panel holds about 83,000 compounds, 20% with a hit somewhere; the sample as a whole holds those more often.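 In brief: 96-well plates, 48 h treatment, single concentration, percent growth endpoint.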 Activity calls are given as the source filed them. The calls were made as follows: active = growth percent below 10; inactive = the rest.

What was measured:
Test in all cases: NCI-60 one-dose screen, 48 h (100 = growth as untreated, 0 = no growth, -100 = all killed)
DU-145 prostate = conditions: 10 µM unless noted
K-562 leukemia = conditions: 10 µM unless noted
MALME-3M melanoma = conditions: 10 µM unless noted
MDA-MB-231 breast = conditions: 10 µM unless noted
RXF 393 renal = conditions: 10 µM unless noted
SF-268 CNS = conditions: 10 µM unless noted
SF-295 CNS = conditions: 10 µM unless noted
SF-539 CNS = conditions: 10 µM unless noted
UACC-257 melanoma = conditions: 10 µM unless noted
M14 melanoma = conditions: 10 µM unless noted
HCT-15 colon = conditions: 10 µM unless noted
HT29 colon = conditions: 10 µM unless noted
SNB-75 CNS = conditions: 10 µM unless noted
SNB-19 CNS = conditions: 10 µM unless noted
U251 CNS = conditions: 10 µM unless noted
PC-3 prostate = conditions: 10 µM unless noted
SK-MEL-5 melanoma = conditions: 10 µM unless noted
UACC-62 melanoma = test system: UACC-62 melanoma
LOX IMVI melanoma = conditions: 10 µM unless noted
SK-MEL-28 melanoma = conditions: 10 µM

Measured: growth

CC[C@@]1(O)C(=O)OCc2c1cc1n(c2=O)Cc2cc3ccccc3nc2-1
active: DU-145 prostate -31.9% | K-562 leukemia 0.554% | MALME-3M melanoma -59.5% | RXF 393 renal 6.33% | SF-268 CNS 2.82% | SF-295 CNS -14.4% | SF-539 CNS -46.4% | UACC-257 melanoma -17.8% | M14 melanoma -39% | HCT-15 colon -18.7% | HT29 colon -31.8% | SNB-75 CNS -41.8% | SNB-19 CNS -0.517% | U251 CNS -31.6% | PC-3 prostate -22.3% | SK-MEL-5 melanoma -83.9% | UACC-62 melanoma; 10 µM -49.1% | LOX IMVI melanoma -62.4%
inactive: MDA-MB-231 breast 28.6%

CC[C@@]1(O)C[C@H](OC2CC(N(C)C)C(OC3CC(O)C(OC4CCC(=O)C(C)O4)C(C)O3)C(C)O2)c2c(cc3c(c2O)C(=O)c2c(O)ccc(O)c2C3=O)[C@H]1C(=O)OC (stereo partly specified)
active: DU-145 prostate 1.38% | K-562 leukemia 0.0817% | MALME-3M melanoma -12.2% | SF-295 CNS 8.52% | SF-539 CNS -5.75% | UACC-257 melanoma -30.9% | M14 melanoma 3.55% | HCT-15 colon -70.6% | HT29 colon -47.4% | SNB-75 CNS -37.1% | U251 CNS -38.3% | PC-3 prostate -24.5% | SK-MEL-5 melanoma -24.9% | UACC-62 melanoma; 10 µM -72.9% | LOX IMVI melanoma -68.8%
inactive: MDA-MB-231 breast 28.4% | RXF 393 renal 12.6% | SF-268 CNS 22.7% | SNB-19 CNS 25.7%

COc1cccc2c1cc([N+](=O)[O-])c1c(C(=O)O)cc3c(c12)OCO3
inactive: DU-145 prostate 15.6% and 118% | K-562 leukemia 73.5% and 67.8% | MALME-3M melanoma 106% and 98.7% | MDA-MB-231 breast 88.4% and 106% | RXF 393 renal 49.1% and 101% | SF-268 CNS 45.9% and 113% | SF-295 CNS 44.9% and 90.4% | SF-539 CNS 71.9% and 90% | UACC-257 melanoma 97.7% and 111% | M14 melanoma 84.5% and 99% | HCT-15 colon 69.3% and 105% | SNB-75 CNS 79.4% and 106% | SNB-19 CNS 79.3% and 97.7% | U251 CNS 60.2% and 96.7% | PC-3 prostate 77.3% and 73.7% | SK-MEL-5 melanoma 78.9% and 104% | UACC-62 melanoma; 10 µM 84.3% and 96.5% | LOX IMVI melanoma 70.4% and 99.2% | SK-MEL-28 melanoma 99.8%
active: HT29 colon 0.29% and -24.5% | UACC-62 melanoma; 100 µM -19.4% and 0.694%

CC[C@@]1(O)C[C@H](OC2CC(N(C)C)C(O)C(C)O2)c2c(O)c3c(c(O)c2[C@H]1OC1CC(N(C)C)C(O)C(C)O1)C(=O)c1cccc(O)c1C3=O (stereo partly specified)
active: DU-145 prostate -4.8% | K-562 leukemia -28.5% | MALME-3M melanoma -93.7% | MDA-MB-231 breast -9.74% | RXF 393 renal 0.503% | SF-268 CNS -19.3% | SF-295 CNS -27.2% | SF-539 CNS -48.9% | UACC-257 melanoma 2.59% | M14 melanoma -87.2% | HCT-15 colon -49.7% | HT29 colon -39% | SNB-75 CNS -94.6% | SNB-19 CNS 5.62% | U251 CNS -21.9% | PC-3 prostate -61.8% | SK-MEL-5 melanoma -89% | UACC-62 melanoma; 10 µM -63.2% | LOX IMVI melanoma -36.2%

CCC1(O)CC(OC2CC(N(C)C)C(OC3CC4OC5CC(=O)C(C)OC5OC4C(C)O3)C(C)O2)c2c(cc3c(c2O)C(=O)c2c(O)ccc(O)c2C3=O)C1C(=O)OC (stereo unspecified)
active: DU-145 prostate -12.7% | K-562 leukemia -39.7% | MALME-3M melanoma -95.3% | MDA-MB-231 breast -5.87% | RXF 393 renal -1.64% | SF-268 CNS -14.3% | SF-295 CNS -32.7% | SF-539 CNS -55.6% | UACC-257 melanoma -3.52% | M14 melanoma -95% | HCT-15 colon -46.1% | HT29 colon -36.4% | SNB-75 CNS -98% | SNB-19 CNS 0.801% | U251 CNS -18.4% | PC-3 prostate -63.5% | SK-MEL-5 melanoma -87.3% | UACC-62 melanoma; 10 µM -72.5% | LOX IMVI melanoma -22.7%

COc1ccccc1/C=C(/C)[N+](=O)[O-]
inactive: DU-145 prostate 27.7% and 107% | K-562 leukemia 39.9% and 97.5% | MALME-3M melanoma 72.8% and 89.3% | MDA-MB-231 breast 70% and 105% | SF-268 CNS 80.5% and 99.1% | SF-295 CNS 102% and 94.6% | SF-539 CNS 88% and 96.8% | UACC-257 melanoma 80.9% and 75% | M14 melanoma 79.2% and 95% | HCT-15 colon 32.3% and 99.8% | HT29 colon 54.7% and 88.8% | SNB-75 CNS 68.3% and 85% | SNB-19 CNS 73.9% and 107% | U251 CNS 83% and 98.7% | PC-3 prostate 90.3% and 84.7% | SK-MEL-5 melanoma 80.3% and 102% | UACC-62 melanoma; 10 µM 58.1% and 103% | LOX IMVI melanoma 22.2% and 92.2% | SK-MEL-28 melanoma 83.3% and 116%
-1.25% (active) and 116% (inactive): RXF 393 renal

NCCc1ccc(OCc2ccccc2)c(OCc2ccccc2)c1
inactive: DU-145 prostate 97.3% | K-562 leukemia 30.8% | MALME-3M melanoma 106% | MDA-MB-231 breast 79.2% | RXF 393 renal 62.2% | SF-268 CNS 89.2% | SF-295 CNS 97.1% | SF-539 CNS 93.1% | M14 melanoma 102% | HCT-15 colon 75.3% | HT29 colon 55% | SNB-75 CNS 63.9% | SNB-19 CNS 94.5% | U251 CNS 44.3% | PC-3 prostate 74.1% | SK-MEL-5 melanoma 89.3% | UACC-62 melanoma; 10 µM 95.9% | LOX IMVI melanoma 63.2% | SK-MEL-28 melanoma 97.3%

CCC(=O)OC1CCn2c1nc1c2C(=O)C(C)=C(N2CC2)C1=O (stereo unspecified)
inactive: MDA-MB-231 breast 71.7%
active: K-562 leukemia 9.08% | MALME-3M melanoma -60.4% | RXF 393 renal -79.8% | SF-268 CNS 7.54% | SF-295 CNS 2.01% | SF-539 CNS -33.6% | UACC-257 melanoma -55.7% | M14 melanoma -58.1% | HCT-15 colon 2.82% | HT29 colon 7.71% | SNB-75 CNS -87% | SNB-19 CNS 1.12% | U251 CNS -24.2% | PC-3 prostate 8.58% | SK-MEL-5 melanoma -98% | UACC-62 melanoma; 10 µM -67.8% | LOX IMVI melanoma -75.7% | SK-MEL-28 melanoma -42.1%

Cc1c(N)nc([C@H](CC(N)=O)NC[C@H](N)C(N)=O)nc1C(=O)N[C@H](C(=O)N[C@H](C)[C@@H](O)[C@H](C)C(=O)N[C@H](C(=O)NCCc1nc(-c2nc(C(=O)NCCC[S+](C)C)cs2)cs1)[C@@H](C)O)C(OC1OC(CO)C(O)C(O)C1OC1OC(CO)C(O)C(OC(N)=O)C1O)c1cnc[nH]1 (stereo partly specified)
active: SF-295 CNS 8.69% [2.5 µM] | SF-539 CNS -48.7% [2.5 µM] | UACC-62 melanoma; 25 µM -42.5% and -100%
inactive: DU-145 prostate 58.7% [2.5 µM] | K-562 leukemia 65.8% [2.5 µM] | MALME-3M melanoma 45.9% [2.5 µM] | MDA-MB-231 breast 99.2% [2.5 µM] | RXF 393 renal 20.5% [2.5 µM] | SF-268 CNS 61.6% [2.5 µM] | UACC-257 melanoma 31.9% [2.5 µM] | HCT-15 colon 67.8% [2.5 µM] | HT29 colon 77.9% [2.5 µM] | SNB-75 CNS 40.6% [2.5 µM] | SNB-19 CNS 74.2% [2.5 µM] | U251 CNS 58.4% [2.5 µM] | PC-3 prostate 60.5% [2.5 µM] | SK-MEL-5 melanoma 34.1% [2.5 µM] | UACC-62 melanoma; 2.5 µM 43.8% | LOX IMVI melanoma 14.3% [2.5 µM]

CO[C@H](/C(C)=C/C=C/C(C)=C/c1coc(C)n1)[C@H](C)[C@H]1C[C@@H](O)[C@@]2(C)O[C@H]2/C=C/[C@@H](C)[C@@H]2C[C@@H](CC(=O)O2)C[C@H]2O[C@@H]2C(=O)O1
inactive: MALME-3M melanoma 15.2% | MDA-MB-231 breast 25.9% | RXF 393 renal 13.7% | SF-268 CNS 32.5% | UACC-257 melanoma 19.1% | SNB-19 CNS 21.2% | LOX IMVI melanoma 13.1%
active: DU-145 prostate -18.9% | K-562 leukemia -31.6% | SF-295 CNS -13.3% | SF-539 CNS -19.2% | M14 melanoma -0.709% | HCT-15 colon -31% | HT29 colon -23.2% | SNB-75 CNS -46.7% | U251 CNS 3.46% | PC-3 prostate -14.4% | SK-MEL-5 melanoma -18.7% | UACC-62 melanoma; 10 µM 8.74%

Oc1cc[c]([Hg][Cl])cc1
inactive: DU-145 prostate 94.3% | K-562 leukemia 60.2% | MALME-3M melanoma 94.2% | RXF 393 renal 116% | SF-268 CNS 95.4% | SF-295 CNS 113% | SF-539 CNS 121% | UACC-257 melanoma 99.6% | M14 melanoma 91.1% | HCT-15 colon 91.4% | HT29 colon 100% | SNB-75 CNS 92.3% | SNB-19 CNS 100% | U251 CNS 85.9% | PC-3 prostate 99.7% | SK-MEL-5 melanoma 74.5% | UACC-62 melanoma; 10 µM 92.1% | LOX IMVI melanoma 71.3% | SK-MEL-28 melanoma 74.5%

COC1CC(CC2CCC(C)C(C(C)C(=O)O)O2)OC2(OC(C)(C3CCC(C)(C4OC(C5OC(O)(CO)C(C)CC5C)CC4C)O3)CC2C)C1C (stereo unspecified)
active: K-562 leukemia -67.6% | MALME-3M melanoma -96% | MDA-MB-231 breast -21.7% | SF-295 CNS -39.2% | SF-539 CNS -49.1% | UACC-257 melanoma 7.33% | M14 melanoma -71.9% | HCT-15 colon 5.7% | HT29 colon -0.662% | SNB-75 CNS -60.6% | SNB-19 CNS -2.87% | U251 CNS 3.01% | PC-3 prostate 5.39% | SK-MEL-5 melanoma -96.3% | UACC-62 melanoma; 10 µM -98.8%
inactive: DU-145 prostate 17.5% | RXF 393 renal 28% | SF-268 CNS 10.7% | LOX IMVI melanoma 11.3%
